# A collection of fitness landscapes (doi:10.1016/j.celrep.2020.107928)
# In all, about 81,000 sequences were measured (“one-hybrid fitness for binding parS DNA”: median about -0.17, highest 2% from about 0.51 on). Many of the other results were omitted from the sample, so the highest values are more common in it than they were.
# B1: Caulobacter ParB omega fusion; a variant is named by its letters at X, in order, B8GW30 (parent)
# chain: MESVVVGEPGMSEGRRGLGRGLSALLGEVDAAPAQAPGEQLGGSREAPIEILQRNPDQPRRTFREEDLEDLSNSIREKGVLQPILVRPSPDTAGEYQIVAGERAWRAAQRAGLKTVPIMVRELDDLAVLEIGIIENVQRADLNVLEEALSYKVLMEKFERTQENIAQTIGKSXSHVANXMRLLXLPDEVQSYLVSGELTAXHARAIAAAADPVALAKQIIEGGLSVRETEALARKAPNLSAGKSKGGRPPRVKDTDTQALESDLSSVLGLDVSIDHRGSTGTLTITYATLEQLDDLCNRLTRGI
# Variants of: B1
# Experiment: one-hybrid fitness for binding parS DNA (scaled: cognate 1, non-cognate 0); higher = stronger binding
# Conditions: with parS DNA site
# Procedure, shortened: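 Fitness here means the log change in variant-to-wild-type read ratio between plasmids sequenced before and after selection. That scale was set so cognate equals 1 and non-cognate equals 0. The selection was a bacterial one-hybrid screen of Caulobacter ParB libraries, four specificity codons randomised, in E. coli USO carrying a HIS3 reporter with the site 19 bp from the promoter, grown 48 hours at 37°C on M9-minus-histidine with 0.1 mM IPTG and 5 mM 3-AT.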
row,Variant,one-hybrid fitness for binding parS DNA
1,IHAA,≤ 0.2
2,GDDN,≤ 0.2
3,RFCT,0.725
4,RFYT,0.801
5,RFSN,0.377
6,RFPT,0.376
7,RFCR,≤ 0.2
8,NFRT,≤ 0.2
9,SFCT,≤ 0.2
10,RFRH,0.219
11,RFRT,0.9
12,NFST,≤ 0.2
13,RFST,0.841
14,RFIT,0.508
15,SRLA,≤ 0.2
16,RPYM,≤ 0.2
17,QLWS,≤ 0.2
18,QWRP,≤ 0.2
19,YTDG,≤ 0.2
20,VYTC,≤ 0.2
21,AQSP,≤ 0.2
22,FRLV,≤ 0.2
23,MRTY,≤ 0.2
24,RFLT,0.75

row,Variant,one-hybrid fitness for binding parS DNA
1,RFNP,≤ 0.2
2,RFNT,0.862
3,RFQT,0.8
4,RFNN,0.411
5,DFLT,≤ 0.2
6,RFLP,≤ 0.2
7,RFQP,≤ 0.2
8,RFQD,≤ 0.2
9,WYGN,≤ 0.2
10,YMRM,≤ 0.2
11,YQRV,≤ 0.2
12,AIED,≤ 0.2
13,TPRA,≤ 0.2
14,QTSF,≤ 0.2
15,AAYQ,≤ 0.2
16,WMAR,≤ 0.2
17,RVVY,0.413
18,RVDY,0.427
19,RVKY,0.664
20,RVLY,0.508
21,RVYY,0.495
22,RVRY,0.583
23,RCLY,0.49
24,TIST,≤ 0.2

row,Variant,one-hybrid fitness for binding parS DNA
1,CHTY,≤ 0.2
2,TCYR,≤ 0.2
3,QKCY,≤ 0.2
4,TNVQ,≤ 0.2
5,CETD,≤ 0.2
6,ADRH,≤ 0.2
7,QVQF,≤ 0.2
8,RRWS,0.772
9,RRYH,≤ 0.2
10,RRWD,≤ 0.2
11,RRRH,0.592
12,RRIS,0.753
13,RRIN,0.304
14,RRYS,0.68
15,RRYD,≤ 0.2
16,RRYP,≤ 0.2
17,RRIH,≤ 0.2
18,RRWP,≤ 0.2
19,RRDH,≤ 0.2
20,VFKT,≤ 0.2
21,HRKK,≤ 0.2
22,QLWG,≤ 0.2
23,RFHY,0.462
24,RRRP,0.203

row,Variant,one-hybrid fitness for binding parS DNA
1,RRLS,0.701
2,RRRD,≤ 0.2
3,RRLN,0.396
4,RRRS,0.67
5,RRPN,0.246
6,RRLD,≤ 0.2
7,RRPD,≤ 0.2
8,RRPS,0.757
9,MLQR,≤ 0.2
10,HTWN,≤ 0.2
11,YCLV,≤ 0.2
12,VKKI,≤ 0.2
13,VDFT,≤ 0.2
14,LALR,≤ 0.2
15,QPAK,≤ 0.2
16,VVMR,≤ 0.2
17,VDRK,≤ 0.2
18,NEFY,≤ 0.2
19,RKPH,≤ 0.2
20,RKYP,≤ 0.2
21,RKID,≤ 0.2
22,RKPS,0.682
23,RKLP,≤ 0.2
24,RKIS,0.958

row,Variant,one-hybrid fitness for binding parS DNA
1,RKIP,≤ 0.2
2,RKLD,≤ 0.2
3,RKYS,0.857
4,RKPN,≤ 0.2
5,RKYH,≤ 0.2
6,RKLS,0.876
7,AWGT,≤ 0.2
8,HHGR,≤ 0.2
9,DVDS,≤ 0.2
10,SCTT,≤ 0.2
11,KNMC,≤ 0.2
12,RKRN,0.347
13,RKRH,≤ 0.2
14,RKRS,0.747
15,RKWN,0.364
16,RKWS,0.955
17,RKWD,≤ 0.2
18,IFGG,≤ 0.2
19,PIND,≤ 0.2
20,RMLM,0.363
21,RMLF,0.238
22,RLLG,1.02
23,RDLG,≤ 0.2
24,RPLG,≤ 0.2

row,Variant,one-hybrid fitness for binding parS DNA
1,RCLG,1.01
2,RLLR,≤ 0.2
3,RLLM,0.372
4,RSLG,0.987
5,RMLG,1.01
6,RSLF,0.228
7,RELG,0.217
8,LDYT,≤ 0.2
9,HWFG,≤ 0.2
10,EKQG,≤ 0.2
11,CHLC,≤ 0.2
12,FSIV,≤ 0.2
13,ATPA,≤ 0.2
14,KWRR,≤ 0.2
15,QQPM,≤ 0.2
16,ALLC,≤ 0.2
17,TRRD,≤ 0.2
18,NQPG,≤ 0.2
19,PPRF,≤ 0.2
20,RILG,0.993
21,RILK,≤ 0.2
22,RILF,0.269
23,YPTC,≤ 0.2
24,MMSV,≤ 0.2

row,Variant,one-hybrid fitness for binding parS DNA
1,EQTA,≤ 0.2
2,ACKY,≤ 0.2
3,RNEI,≤ 0.2
4,RNEN,≤ 0.2
5,RNEG,0.677
6,RNES,0.776
7,RNEP,≤ 0.2
8,RNEC,0.613
9,RNEY,≤ 0.2
10,RNEH,≤ 0.2
11,RNED,≤ 0.2
12,FPSI,≤ 0.2
13,MKLG,≤ 0.2
14,VKMN,≤ 0.2
15,KPPS,≤ 0.2
16,RANK,≤ 0.2
17,RADQ,≤ 0.2
18,RADF,≤ 0.2
19,RADC,0.856
20,RANC,0.98
21,RANR,≤ 0.2
22,QRLS,≤ 0.2
23,RCPM,0.203
24,QMWS,≤ 0.2

row,Variant,one-hybrid fitness for binding parS DNA
1,SDGC,≤ 0.2
2,MATR,≤ 0.2
3,VQVL,≤ 0.2
4,PGTH,≤ 0.2
5,KCMT,≤ 0.2
6,GHPI,≤ 0.2
7,YKKF,≤ 0.2
8,RILT,0.89
9,RPLT,≤ 0.2
10,RSLH,0.207
11,RDLT,≤ 0.2
12,RSLP,≤ 0.2
13,RSLT,0.846
14,RMLD,≤ 0.2
15,RCLT,0.966
16,RMLT,0.974
17,RILN,0.422
18,RMLP,≤ 0.2
19,RILD,≤ 0.2
20,QFVS,≤ 0.2
21,EYRS,≤ 0.2
22,FKLR,≤ 0.2
23,GPRL,≤ 0.2
24,HRFW,≤ 0.2

row,Variant,one-hybrid fitness for binding parS DNA
1,QVAA,≤ 0.2
2,QNKG,≤ 0.2
3,GITA,≤ 0.2
4,YHLM,≤ 0.2
5,YQRH,≤ 0.2
6,STFL,≤ 0.2
7,RKSE,≤ 0.2
8,PSQM,≤ 0.2
9,HSHL,≤ 0.2
10,RTLF,0.267
11,RHLN,0.376
12,RTLK,≤ 0.2
13,RTLT,0.936
14,RHLP,≤ 0.2
15,RHLT,0.834
16,TKSI,≤ 0.2
17,DEMS,≤ 0.2
18,YRHE,≤ 0.2
19,PEDT,≤ 0.2
20,VYPT,≤ 0.2
21,RRGP,≤ 0.2
22,RRGS,0.639
23,RRGH,≤ 0.2
24,RRGD,≤ 0.2

row,Variant,one-hybrid fitness for binding parS DNA
1,RCGN,0.445
2,RRGN,0.777
3,WDVG,≤ 0.2
4,IHRW,≤ 0.2
5,RLDD,≤ 0.2
6,RLNG,1.01
7,RLNQ,≤ 0.2
8,RLRG,0.966
9,RLNY,0.495
10,RLRD,≤ 0.2
11,RLDG,0.931
12,RLYP,≤ 0.2
13,RLYG,1.03
14,RLRK,≤ 0.2
15,RLYH,0.271
16,RLDP,≤ 0.2
17,CISS,≤ 0.2
18,EWYV,≤ 0.2
19,QRYM,≤ 0.2
20,QVRQ,≤ 0.2
21,THSV,≤ 0.2
22,AQCS,≤ 0.2
23,NWKY,≤ 0.2
24,KFYT,≤ 0.2

row,Variant,one-hybrid fitness for binding parS DNA
1,RQMS,0.998
2,RQMG,0.973
3,RQMC,0.945
4,RQMM,0.33
5,RQMN,0.423
6,RQMY,0.474
7,RQMP,≤ 0.2
8,RQMT,0.881
9,RQMD,≤ 0.2
10,RQMQ,≤ 0.2
11,RQML,≤ 0.2
12,RQMH,0.292
13,DRVV,≤ 0.2
14,NSRG,≤ 0.2
15,SMFV,≤ 0.2
16,FLVT,≤ 0.2
17,RNHP,≤ 0.2
18,RNLN,0.251
19,RNWP,≤ 0.2
20,RNWN,≤ 0.2
21,RNHS,0.911
22,RNIH,≤ 0.2
23,RNIG,0.597
24,RNPG,0.433

row,Variant,one-hybrid fitness for binding parS DNA
1,RNWS,0.705
2,RNHH,≤ 0.2
3,RNLS,0.895
4,RNLD,≤ 0.2
5,MDVV,≤ 0.2
6,QCYT,≤ 0.2
7,GRNR,≤ 0.2
8,EQIG,≤ 0.2
9,FSEV,≤ 0.2
10,HKDS,≤ 0.2
11,YPGT,≤ 0.2
12,ADYG,≤ 0.2
13,CAGL,≤ 0.2
14,RNQH,≤ 0.2
15,RNSS,0.967
16,RNGD,≤ 0.2
17,RNYH,≤ 0.2
18,RNQP,≤ 0.2
19,RNQS,0.921
20,RNGP,≤ 0.2
21,RNSP,≤ 0.2
22,RNYS,0.85
23,RNSN,0.385
24,RNPS,0.478

row,Variant,one-hybrid fitness for binding parS DNA
1,RNGS,0.873
2,GNAI,≤ 0.2
3,MPRT,≤ 0.2
4,LHGD,≤ 0.2
5,GSGG,≤ 0.2
6,TQRY,≤ 0.2
7,LATY,≤ 0.2
8,GQKN,≤ 0.2
9,HRKI,≤ 0.2
10,RNCS,0.83
11,RNID,≤ 0.2
12,RNIS,0.65
13,RNIN,≤ 0.2
14,RNCD,≤ 0.2
15,RNRP,≤ 0.2
16,RNCN,0.304
17,RNRS,0.961
18,RNRN,0.371
